Screens: PubChem, National Center for Advancing Translational Sciences (NCATS)
KDM5B inhibitor: Primary screen for KDM5B Histone Demethylases FDH-coupled qHTS; Lysine-specific demethylase 5B (Homo sapiens), Q9UGL1; 220,000 compounds, 2.6% hits; KDM5B demethylase, FDH-coupled NADH fluorescence (FDH is formaldehyde dehydrogenase); AID 1347165, 2019; Potency, µM (series often up to 57.7 µM), hits mostly inhibitors; active = well fitted inhibition curve with a large enough effect; also: 0% is about no effect; nearly all actives have a fitted effect of over 70% in size
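Inhibition is measured as reduced NADH fluorescence generation from FDH coupling to formaldehyde release. Truncated KDM5BΔAP at 200 nM final acts on H3K4me3 peptide (12.5 µM in substrate mix) in pH 7.5 HEPES buffer with Tween-20, 30 min, room temperature.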
* marks the source's active call; other numbers are inactive results; i = inactive. The entries come from a sample that favours hits as a whole. Potency is read from the fitted curve at half-maximal effect.

SMILES	KDM5B inhibitor
CN1CCC(N2C[C@@H]3C[C@H]2C(=O)N(Cc2ccc(OC(F)(F)F)cc2)c2ccccc2O3)CC1	i
CCCNC(=O)NC(=O)CN(CC(C)C)C1CC1	i
O=C(NCc1nnc2ccc(-c3ccccc3)nn12)c1ccccc1Cl	28µM*
COc1ccccc1C(=O)NCCn1ccn2nc(-c3ccc(C)cc3C)cc2c1=O	i
Cc1ccc(OC(C)C(=O)N2CCN(c3ccccn3)CC2)cc1 (centres undefined)	i
COC(=O)c1ccc(OC(=O)c2cc(Cl)ccc2Cl)cc1	i
COc1cccc(N2CCN(c3nc(C(=O)NCc4ccccc4F)cs3)CC2)c1	i
O=C(N[C@@H]1CN(C(=O)Nc2ccccc2)CCC[C@H]1O)c1ccc(OCc2ccccc2)cc1	i
CC(Oc1ccccc1)C(=O)NCc1nnc2ccc(-c3ccccc3)nn12 (centres undefined)	i
Cc1ccc2c(=O)cc(C(=O)N3CCOC34CCN(C)CC4)oc2c1	i
Cc1ccc(N(C(C)C(=O)NCc2cccnc2)S(C)(=O)=O)cc1C (centres undefined)	i
COc1ccc(-c2cc(C(=O)NCC(C)C)c3c(C4CCCN4)nn(C)c3n2)cc1 (centres undefined)	50µM*
Cc1ccc(-c2nnn3c2nc(NCc2ccc4c(c2)OCO4)c2ccccc23)cc1	i
Cc1ccc(CNC(=O)c2cc3c(C)nn(C)c3s2)cc1	i
CN1C[C@@H](NC(=O)CC(C)(C)CC(=O)O)C[C@H]1c1nc(-c2ccc3c(c2)OCO3)no1	i
CSCC(=O)NCCc1cccs1	i
Cc1ccc(NC(=O)N2Cc3[nH]cnc3C[C@H]2c2nc(-c3cccc([N+](=O)[O-])c3)no2)cc1	i
COc1ncc(-c2cc3c(nc2OC)nc(CCc2ccccc2)n3C)cn1	i
Cc1ccc(C2c3[nH]c4ccccc4c3CCN2C(=O)CCC2CCCC2)cc1 (centres undefined)	i
CNC(=O)c1cc(-c2ccc([S+](C)(=O)[O-])cc2)cc2c1OCCN2Cc1cccnc1	35µM*
O=C(O)c1ccc(CNC(=O)c2ccccc2C(F)(F)F)cc1	i
O=C1CO[C@H]2CN(c3ncccn3)C[C@H]2N1Cc1ccccc1	35µM*
COc1ccc2oc(=O)c(-c3nc4ccc(C)cc4[nH]3)cc2c1	i
Cc1cc(C)n(CCC(=O)N2CCCC(c3nnnn3C)C2)n1 (centres undefined)	25µM*
C=CC#CCCCc1ccc(OC(=O)c2ccc(C(=O)Oc3ccc(CCCC#CC=C)cc3C)cc2)c(C)c1	i
SMILES	KDM5B inhibitor
Cc1ccc(N(C)S(=O)(=O)c2cccc(C(=O)NCCCN3CCCC3=O)c2)cc1	i
CCN(CC)C(=O)c1cc(-c2ccncc2)nc2ccccc12	i
O=C(c1ccccc1Cl)N1CCN(C(=O)c2nnn3c2COC(c2ccccc2)C3)CC1 (centres undefined)	i
CN1CCN(C(=O)C2CCc3nc(N4CCN(C(=O)C5CCC5)CC4)sc3C2)CC1 (centres undefined)	i
CCOC(=O)c1nnn2c1nc(N1CCOCC1)c1ccccc12	i
COCCNc1nc(-c2ccc(NC(C)=O)cc2)cs1	i
CCN(CC)C(=O)c1ccc2c(c1)n(Cc1ccc(OC)cc1)c(=O)c1ccnn12	i
CCc1ccc(N2CC(c3noc(-c4cc(F)cc(F)c4)n3)CC2=O)cc1 (centres undefined)	i
Cc1nnc(-c2cc(-c3cccnc3)ccn2)n1C1CCCCC1	i
O=C(NCCCn1ccnc1)c1ccc(-c2ncc3cnc(-c4ccccc4)cn23)cc1	32µM*
CC(=O)c1c[nH]c2cc(C#N)ccc12	i
Cc1ccc(C)c(N2CCN(c3cc(C)nc4nc(-c5ccco5)nn34)CC2)c1	i
COc1ccccc1NC(=O)c1ccc(-n2cccn2)cc1	i
Cc1ccc(NC(=O)Cc2nnc(SC(C)C(=O)Nc3ccc4c(c3)OCO4)n2C)cc1 (centres undefined)	i
c1coc(-c2ccnc3nc(-c4cccs4)nn23)c1	28µM*
O=C(CCc1nnc2ccc(NCc3ccco3)nn12)Nc1ccc2c(c1)OCO2	i
COc1cccc(-c2nc3cc4c(cc3cc2CN2CCSCC2)OCO4)c1OC	i
Cc1ccc(-c2nc(C(=O)NCc3ccc(Cl)cc3)no2)cc1	i
COCCNC(=O)C1CN(Cc2ccccc2)C(=O)N1 (centres undefined)	i
CC(=O)NC1(C)CCN(Cc2cnc(-c3ccccc3OCc3ccccc3)s2)CC1	40µM*
Cc1ccc([S+](=O)([O-])N2CCC3(CCN(Cc4cccs4)c4ccccc4O3)CC2)cc1	i
CCN(CC)S(=O)(=O)c1ccc(=O)n(CCOc2ccc(C#N)cc2)c1	i
CONC(=O)c1ccccc1Cc1ccccc1	i
CN1CCCN(S(=O)(=O)c2ccc(Cl)s2)c2ccccc21	i
Cc1ncc(CO)c(CN2CCC3(CC2)Cc2ccccc2CNC3=O)c1O	71µM*
SMILES	KDM5B inhibitor
COc1ccc(-c2c(NC(=O)c3cccc([N+](=O)[O-])c3)oc3ccccc3c2=O)cc1OC	i
CS(=O)(=O)NC[C@H]1O[C@@H](CC(=O)N2CCN(c3ccccn3)CC2)[C@H](O)[C@@H]1O	35µM*
Cc1ccc(CNC(=O)c2nc(SCc3ccccc3F)ncc2Cl)cc1	i
CCCCCCc1ccc(C(=O)NNC(=O)c2ccccc2Cl)cc1	i
COc1ccc(-c2noc(-c3ccc(S(=O)(=O)N4CCOCC4)o3)n2)cc1	i
COc1ccc(-c2cc(-c3c(C)noc3C)cc3c2C(=O)N(C)C3)cn1	32µM*
N#CC1=C(N)OC2=C(C1c1cccnc1)S(=O)(=O)N(Cc1ccccc1)c1ccccc12 (centres undefined)	i
O=C(NCC1Cn2cccc2C(=O)N1Cc1ccccc1)C1CCC1 (centres undefined)	i
NC(=O)CN1CCN(S(=O)(=O)c2ccc(Cl)cc2F)CC1	i
Cc1ccc(CN2CCC(CNC(=O)Nc3cccc(C(F)(F)F)c3)CC2)cc1	i
CC(C)CCNC(=O)C1(CCO)CCN(c2ncccn2)C1 (centres undefined)	25µM*
COc1ccc(NC(=O)Cn2ccc3ccc(Cl)cc32)c(OC)c1	i
CCc1c(C(=O)NC(C)c2ccc(OC)c(OC)c2)csc1C (centres undefined)	i
CCOc1ccc(NC(=O)C(CC)Oc2ccc(F)cc2)c2cccnc12 (centres undefined)	i
O=C(Nc1cccc2ccccc12)O[C@@H]1CO[C@H]2[C@@H]1OC[C@@H]2NC(=S)Nc1ccc(Cl)cc1	i
Cc1[nH]c(C)c(S(=O)(=O)NCCC(=O)NCc2ccc(F)cc2)c1C(=O)N1CCCC1	i
COc1cc(OC)cc(-c2nc(C3CC(=O)N(c4ccc(OC)c(OC)c4)C3)no2)c1 (centres undefined)	28µM*
Cc1noc(C)c1-c1cc2cc(CO)oc2c(NC2CCOCC2)n1	35µM*
O=C1CC2(CCN(Cc3ccc(F)cc3)CC2)Oc2cc(Cl)ccc21	i
COCCN(C)C[C@@H]1CN(C(=O)c2ccc(-c3ccccc3)n2C)C[C@@H]1CO	i
CC1CN(C2CCCCC2)CCC1=O (centres undefined)	i
Cc1cc2cc(-c3c(C)noc3C)nc(N3CCN(c4ccccn4)CC3)c2o1	32µM*
Cn1cc(-c2ccnc(N3CCOCC3)c2)c2nc(COc3ccc(Cl)cc3)cn2c1=O	i
